Compound activity from PubChem BioAssay.
Compounds with a hit are over-represented: about 4.6% of the library has one in this group of screens.
proKLK7 act: proKLK7 zymogen activators, primary screen, biochemical, fluorescence intensity. purified proKLK7, EDANS-DABCYL substrate fluorescence; 100% is mature enzyme control, 0% vehicle. activation, % at 7 µM. AID 652039, 2013. actives 0.9% (n = 370,000). Kallikrein-7 (Homo sapiens), P49862;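 active = activation above the mean of all tested compounds plus 3 SD, computed per campaign excluding outliers beyond control limits, cut at about 13% in these data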
Target sequence (P49862 whole entry, looked up): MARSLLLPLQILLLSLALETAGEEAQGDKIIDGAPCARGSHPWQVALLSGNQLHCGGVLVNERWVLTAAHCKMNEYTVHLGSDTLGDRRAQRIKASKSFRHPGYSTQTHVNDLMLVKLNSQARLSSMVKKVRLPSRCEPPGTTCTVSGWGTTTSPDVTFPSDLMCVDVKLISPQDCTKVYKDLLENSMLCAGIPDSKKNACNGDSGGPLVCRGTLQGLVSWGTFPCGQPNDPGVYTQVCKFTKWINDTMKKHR
NR3A LBD binder: binders of NR3A ligand-binding domain, primary screen, biophysical, differential scanning fluorimetry, uHTS; Glutamate receptor ionotropic, NMDA 3A (GRIN3A) ligand-binding domain; NR3A LBD differential scanning fluorimetry, Tm shift; 0% = protein alone, 100% = glycine-bound protein; Tm shift relative to glycine control, % at 25 µM; actives 2.5% (n = 340,000);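 active = melting temperature shift of at least 10% of the positive control shift, at one fixed dose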
FAS TE block: FAS thioesterase domain inhibitors, primary screen, biochemical, fluorescence intensity, uHTS | recombinant FAS-TE, OMFH fluorogenic substrate, fluorescence endpoint | inhibition, % at 15 µM | actives 0.67% (n = 360,000);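 active = compounds whose normalised, plate-corrected inhibition of enzyme fluorescence in the single-dose primary screen is 50% or more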;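 also: 0% = DMSO with enzyme and 100% = substrate without enzyme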
ADAM10 inh: human ADAM10 inhibitors, primary screen, biochemical, QFRET, HTS. recombinant ADAM10, EDANS/DABCYL FRET peptide cleavage, 3 h. inhibition, % at 7 µM. actives 0.62% (n = 370,000). AID 720582, 2013;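 active = inhibition above a per-campaign cutoff equal to the mean of compounds falling between control-based bounds plus 3 SD, cut at about 20% in these data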;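 also: 0% = DMSO wells while the 100% control is not disclosed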
ADAM17 inh: ADAM17 inhibitors, primary screen, biochemical, QFRET. Disintegrin and metalloproteinase domain-containing protein 17 (Homo sapiens), P78536. recombinant ADAM17, EDANS/DABCYL FRET peptide cleavage. inhibition, % at 6.95 µM. actives 0.83% (n = 370,000). AID 720648, 2013;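 active = inhibition above the mean of compounds lying between control limits plus 3 SD, set per campaign, cut at about 8.5% in these data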;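 also: 0% = DMSO-only wells as the low control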
The depositor's hits bear a star; i = inactive; x = not tested or not shown.

SMILES | proKLK7 act | NR3A LBD binder | FAS TE block | ADAM10 inh | ADAM17 inh
COCCCNC(=O)C[C@H]1C[C@@]2(C(=O)OC)C(=C[C@H](C3CCCC3)O[C@@H]2C)N(Cc2ccc(Cl)cc2Cl)C1=O | 0.1 | x | x | 9.9 | 1.0
COC(=O)C[C@@H]1CC[C@H]2[C@@H](COc3ccc(NC(=O)Nc4cccc(F)c4)cc3C(=O)N2C)O1 | -0.4 | x | x | -0.7 | -2.3
CCCCN(CC)Cc1c(O)ccc2c(-c3ccccc3)cc(=O)oc12 | 7.4 | -0.1 | -1.8 | -139.7 | -36.7
Cc1ccc2nc(SC(C(=O)Nc3ccc(F)cc3)c3ccccc3)[nH]c2c1 (centres undefined) | 0.3 | 16.4* | 7.5 | 9.6 | 3.6
N#C/C(=C\c1cccnc1)C(=O)Nc1ccc(Cl)cc1 | -0.5 | 3.5 | 5.8 | -4.4 | 4.4
c1ccc2nc(N3CCCC3)c(N3CCCC3)nc2c1 | 1.7 | 11.2* | 9.7 | -24.0 | -6.2
COc1cccc(OC)c1OCCCOc1ccc(C)cc1Br | -0.3 | 10.2* | 20.9 | -10.7 | -2.6
C[C@@H]1CC=C[C@H]2[C@H]1C(=O)N(Cc1ccccc1)[C@H]2c1ccc(-c2ccc(F)cc2)cc1F | 0.5 | -0.5 | 28.4 | -8.5 | -4.7
N#CCCN(C(=O)COC(=O)CCc1nc2ccccc2c(=O)[nH]1)c1ccccc1F | 0.1 | 13.0* | -3.1 | -4.8 | 0.1
COC(=O)[C@]12C[C@H](CC(=O)N3CCOCC3)C(=O)N(CCc3ccc(OC)c(OC)c3)C1=C[C@H](C(C)C)O[C@@H]2C1CC1 | 0.0 | x | x | 4.0 | -1.1
CCOC(=O)c1ccc(NC(=S)NCc2ccc(S(N)(=O)=O)cc2)cc1 | -0.6 | -2.7 | -1.0 | 5.7 | 0.9
CCCCCCCCN1C(=O)[C@@H](CC(=O)NCCCOC)C[C@@]2(C(=O)OC)C1=C[C@H](COCc1ccccc1)O[C@@H]2C | 0.7 | x | x | -3.9 | -4.3
Cc1cc(C(F)(F)F)c2sc(N)nc2n1 | -0.3 | -5.3 | -11.6 | -13.7 | -7.4
COC(=O)c1ccc(-c2cccc(CN3CCN(c4ncc(Cc5ccccc5)cn4)CC3)c2)cc1 | 0.4 | x | x | -15.1 | -5.7
O=C(NCCc1ccccc1)OCc1cn(-c2cccc(F)c2F)nn1 | 0.1 | x | x | -20.9 | -8.9
COc1ccc(-c2cc(=O)c3c(O)cc(O)cc3o2)cc1 | 0.0 | -0.5 | 8.0 | -3.9 | -6.9
C/C(=N\NC(=O)CSCc1ccccc1Br)c1cccc([N+](=O)[O-])c1 | -0.6 | 21.8* | -2.6 | -1.5 | 2.0
O=C(N[C@H](C(=O)N1CCC[C@H]1C(=O)NCc1ccccc1)C1CCCCC1)c1ccc(Cl)cc1Cl | 0.1 | x | x | 7.3 | 0.3
CC(=O)c1ccc(NC(=O)Nc2ccc3c(c2)N(C)C(=O)CS3)cc1 | 0.1 | 19.2* | 0.3 | -12.6 | 1.5
O=C(CSc1nc2cc3ccccc3cc2[nH]1)Nc1ccc(F)cc1 | 0.6 | 17.3* | 3.0 | 15.9 | 5.9
CCCCCN1CCCCC(NC(=O)C(C)(C)C)C1=O (centres undefined) | 0.0 | x | x | -7.3 | -5.1
COC(=O)c1ccc(Cn2ccc3ccc(-c4ccc5ccn(Cc6ccc(C(=O)OC)cc6)c5c4)cc32)cc1 | -0.3 | x | x | -19.8 | -6.6
Cc1cc(Br)c(NC(=O)c2c(-c3c(Cl)cccc3Cl)noc2C)c(Br)c1 | 0.2 | 11.8* | 16.1 | 0.0 | -0.5
COc1cccc2c1[C@H](/C=C/c1ccccc1)[C@@H]([C@H](O)CO)OC2 | 0.3 | x | x | 2.3 | -0.6
CC(C)(C)c1ccc(S(=O)(=O)NCC(=O)Nc2ccc(-c3nc4ccccc4s3)cc2)cc1 | 0.9 | 7.4 | 3.4 | -100.5 | -26.3
SMILES | proKLK7 act | NR3A LBD binder | FAS TE block | ADAM10 inh | ADAM17 inh
COc1ccc(NC(=O)c2ccc(S(=O)(=O)N(C)C)cc2)cc1OC | 0.1 | 20.2* | -9.6 | 3.3 | 0.8
Cc1cccc(C(C)C)c1NC(=O)COC(=O)c1cccc(S(=O)(=O)N2CCc3ccccc3C2)c1 | -0.1 | 21.7* | -4.7 | -0.7 | -1.2
Oc1c(/C=C/C=C/C=Nc2ccccc2)sc(=S)n1Cc1ccccc1 | 0.5 | 10.2* | 21.4 | 6.0 | -1.5
Nc1nnc(SCC(=O)OCC(=O)Nc2ccccc2F)s1 | 0.2 | 0.5 | -3.0 | -5.6 | -2.3
C[C@H]1COc2cc(NCCO)ccc2S(=O)(=O)N1 | 0.0 | x | x | -5.6 | -3.4
Cc1cccc(-n2ncc3c(Nc4ccc(F)cc4)ncnc32)c1 | -0.3 | 24.4* | 7.7 | -3.8 | -1.5
COc1ccc(-n2c(SCC(=O)N(C)C3CCS(=O)(=O)C3)nc3ccc(O)cc3c2=O)cc1OC (centres undefined) | -16.9 | 13.6* | -10.3 | -64.5 | -13.0
COc1cc([C@@H]2c3cc4c(cc3[C@@H](O)[C@H]3COC(=O)[C@H]23)OCO4)cc(OC)c1O[Si](C)(C)C(C)(C)C | 0.4 | 11.4* | 31.3 | 1.3 | 1.9
O=C(N/N=C/c1ccc(O)cc1)c1[nH]c2ccc(Br)cc2c1-c1ccccc1 | -11.7 | 29.1* | 18.1 | -38.3 | -6.5
O=c1oc2ccccc2c2c1ccc1ccccc12 | -8.6 | -34.1 | 17.1 | i | -147.7
Nc1ccn([C@@H]2O[C@H](C(=O)N[C@H](Cc3ccccc3)C(=O)NCc3cccc4c3OCO4)[C@@H](O)[C@H]2O)c(=O)n1 | -0.8 | x | x | -7.7 | -3.1
O=[N+]([O-])c1ccc(N2CCN(S(=O)(=O)c3cnc[nH]3)CC2)cc1 | -0.2 | 10.5* | -35.6 | 0.4 | -0.1
C=CCN=C1NC(c2cccc(F)c2)C(C(=O)OC)=C(C)N1C (centres undefined) | 0.7 | x | x | -0.3 | -5.6
CCCCOc1ccc(S(=O)(=O)N2CCCCC2)cc1 | 0.2 | -2.0 | 22.6 | 3.1 | -1.6
O=C(Nc1ccc(Cl)cc1)C1=Cc2ccccc2OC1 | 0.1 | 19.9* | 17.8 | 4.9 | 7.0
Cc1ccc(C)c(NC(=O)C(Sc2nc3ccc(C)cc3[nH]2)c2ccccc2)c1 (centres undefined) | -1.1 | -2.7 | 8.6 | 0.5 | 0.9
C[C@H](CO)N1C[C@H](C)[C@H](CN(C)C(=O)Nc2ccc(F)cc2)OCc2ccccc2-c2c(n(C)c3ccccc23)C1=O | 1.1 | x | 5.1 | 8.0 | -0.5
C/C(N)=C(/C#N)C(=O)COC(=O)c1cc(-c2ccc(Br)cc2)nc2ccccc12 | -0.2 | 17.7* | 28.2 | -13.2 | -1.4
CC(=O)c1ccc(NC(=S)Nc2ccc(Br)c(Cl)c2)cc1 | 0.0 | 29.3* | 15.9 | -1.0 | -1.3
CC(C)(C)NC(=O)[C@H](c1cccnc1)N(C(=O)c1ccco1)c1ccc(C(C)(C)C)cc1 | x | x | x | -1.7 | -4.4
Cc1ccc(-c2nc3ccc([N+](=O)[O-])cc3[nH]2)cc1 | 0.0 | 24.7* | 20.2 | 6.4 | -0.1
O=[N+]([O-])c1cccc2ccc(/C=C/c3ccc(F)cc3)nc12 | 0.0 | 24.4* | 33.7 | 14.8 | 5.9
C=CCN1C(C(=O)OC)CN(Cc2cn(Cc3ccc(Cl)cc3)nn2)CCS1(=O)=O (centres undefined) | 0.4 | x | x | 2.4 | 1.2
COc1ccc(-c2nn(-c3ccccc3)cc2/C=N/NC(N)=S)cc1OC | -1.4 | 19.2* | 11.2 | -6.1 | 0.0
Oc1ccc(/C=N/Nc2nc(-c3cccnc3)nc3ccccc23)c(O)c1 | -0.3 | 16.3* | -3.3 | 0.6 | 0.5
